Outcome and AC50 data for 25 compounds are collected here from PubChem BioAssay (EPA / NIEHS).

Inconclusive results are not listed. Calls of active or inactive are those of the source. The calls were made as follows, unless noted: active = hit-call score of the fitted dose curve at least 0.9, where 1 is the maximum; inconclusive = response in the unintended direction; inactive = score below 0.9.

Glyceraldehyde-3-phosphate dehydrogenase (Homo sapiens), sequence (P04406 whole entry, looked up): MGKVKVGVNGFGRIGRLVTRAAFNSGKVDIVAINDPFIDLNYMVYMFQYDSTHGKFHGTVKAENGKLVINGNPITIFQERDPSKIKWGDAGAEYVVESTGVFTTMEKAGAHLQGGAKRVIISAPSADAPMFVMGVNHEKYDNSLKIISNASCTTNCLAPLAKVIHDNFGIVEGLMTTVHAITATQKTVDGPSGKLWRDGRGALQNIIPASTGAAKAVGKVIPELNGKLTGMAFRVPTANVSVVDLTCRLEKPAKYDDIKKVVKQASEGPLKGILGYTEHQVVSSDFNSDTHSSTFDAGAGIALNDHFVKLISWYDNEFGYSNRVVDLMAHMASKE
Broad substrate specificity ATP-binding cassette transporter ABCG2 (Homo sapiens), sequence (Q9UNQ0 whole entry, looked up): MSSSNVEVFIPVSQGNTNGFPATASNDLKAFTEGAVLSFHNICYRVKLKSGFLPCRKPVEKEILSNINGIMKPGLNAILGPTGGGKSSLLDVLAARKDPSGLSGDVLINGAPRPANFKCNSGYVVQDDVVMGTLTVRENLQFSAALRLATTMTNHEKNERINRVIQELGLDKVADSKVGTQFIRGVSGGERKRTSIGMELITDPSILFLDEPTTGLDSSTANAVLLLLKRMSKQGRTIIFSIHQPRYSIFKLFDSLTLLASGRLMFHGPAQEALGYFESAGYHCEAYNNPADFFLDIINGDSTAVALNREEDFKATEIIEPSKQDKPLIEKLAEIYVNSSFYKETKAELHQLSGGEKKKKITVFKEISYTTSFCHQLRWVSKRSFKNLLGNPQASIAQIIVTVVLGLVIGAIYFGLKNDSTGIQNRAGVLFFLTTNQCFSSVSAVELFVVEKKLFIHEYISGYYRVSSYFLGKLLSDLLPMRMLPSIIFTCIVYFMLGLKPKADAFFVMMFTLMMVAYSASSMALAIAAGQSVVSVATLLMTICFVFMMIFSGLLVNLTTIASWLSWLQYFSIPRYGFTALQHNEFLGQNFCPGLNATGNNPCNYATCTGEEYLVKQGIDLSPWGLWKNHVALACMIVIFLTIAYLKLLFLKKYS

Read-out in one test: Broad substrate specificity ATP-binding cassette transporter ABCG2 (Homo sapiens) (UniProt Q9UNQ0)
The test can be described thus: CLD_ABCG2_48hr: CellzDirect (CLD) Gene Expression Assay for ABC Transporter (ABCG2) at 48 hours (AID 2283704). In outline: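 ABCG2 transcript measured at 48 h by quantitative nuclease protection (chemiluminescent) and fitted for increase relative to 0.2% DMSO. Hepatocyte cultures from separate donors got fresh compound daily over two days; morphology annotated cytotoxicity.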
Consider `CCC(C)(CC)c1cc(NC(=O)c2c(OC)cccc2OC)on1`, for which the compound was called inactive.

For `Cc1ccccc1CO[C@@H]1C[C@@]2(C(C)C)CC[C@]1(C)O2`, the call was inactive.

With `CCNc1nc(NC(C)C)nc(SC)n1`, the result was inactive.

Read-out in a further test: xenobiotic metabolism (CYP1A1), CYP1A1 (gene 1543)
The test can be described thus: CLD_CYP1A1_48hr: CellzDirect (CLD) Gene Expression Assay for xenobiotic metabolism (CYP1A1) at 48 hours (AID 2283705). Summed up:
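CYP1A1 transcript measured by quantitative nuclease protection (chemiluminescent) 48 h after two daily treatments of human hepatocyte cultures, versus 0.2% DMSO. Morphology-based cytotoxicity flags accompany data; two donor preparations used.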
Turning to `CCC(C)(CC)c1cc(NC(=O)c2c(OC)cccc2OC)on1`, the AC50 (commonly the midpoint of the concentration-response curve, whichever way the signal moves) was 3.98 µM (active).

As to `Cc1ccccc1CO[C@@H]1C[C@@]2(C(C)C)CC[C@]1(C)O2`, the call was inactive.

In the case of `CCNc1nc(NC(C)C)nc(SC)n1`, the half-maximal activity concentration (AC50) was 9.24 µM (active).

Read-out in the next test: Glyceraldehyde-3-phosphate dehydrogenase (Homo sapiens) (UniProt P04406)
The test can be described thus: CLD_GAPDH_48hr: CellzDirect (CLD) Gene Expression Assay for Baseline Control (Glyceraldehyde 3-phosphate dehydrogenase) at 48 hours (AID 2283706).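 Also: active means higher GAPDH mRNA than DMSO vehicle.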 The method, then: CLD_48hr is a cell-based, multiplexed-readout assay that uses hepatocyte, a human liver primary cell, with measurements taken at 48 hours after chemical dosing in a 96-well plate.CLD_GAPDH_48hr is one of 16 assay component(s) measured or calculated from the CLD_48hr assay. It is designed to make measurements of mRNA induction, a form of inducible reporter, as detected with chemiluminescence signals by Quantitative Nuclease Protection Assay (qNPA) technology.Data from the assay component CLD_GAPDH_48hr was analyzed at the endpoint, CLD_GAPDH_48hr, in the positive analysis fitting direction relative to DMSO as the negative control and baseline of activity. Using a type of inducible reporter, gain-of-signal activity can be used to understand changes in the reporter gene as they relate to the gene GAPDH. Furthermore, this assay endpoint can be referred to as a secondary readout, because this assay has produced multiple assay endpoints where this one serves a background control function. To generalize the intended target to other relatable targets, this assay endpoint is annotated to the background measurement intended target family, where subfamily is baseline control.
Human hepatocyte cultures were treated daily for two consecutive days with fresh dosing solutions containing appropriate concentrations of the 320 ToxCast chemicals (chemical identities were blinded to CellzDirect and other ToxCast collaborators), vehicle control (0.2% DMSO), and positive control inducers as summarized in Table 1. […] These replicate data, coupled with internal replicates designed within the blinded ToxCast chemical library, provided additional data to evaluate interindividual differences between hepatocyte preparations and their potential impact on chemical profiles.Cell morphology and integrity were evaluated using phase-contrast microscopy as an indicator of hepatocyte cell health (Tyson & Green, 1987). Cultures for each treatment group (i.e., media, vehicle [0.2% DMSO], positive control inducers [multiple concentrations], and the ToxCast chemicals [multiple concentrations]) were observed and cell morphology was assessed relative to vehicle control cultures at each harvest time point (0, 6, 24, or 48 h). […] Images were evaluated at the conclusion of the study to assess changes in cell integrity and account for the effects of chemical exposure on uncharacteristic changes in concentration-dependent gene expression profiles. […]
As for `CN(C)c1nc(=O)n(C2CCCCC2)c(=O)n1C`, the result was inactive.

As to `CCSC(=O)N(CC)C1CCCCC1`, the call was inactive.

Regarding `Cc1ccccc1CO[C@@H]1C[C@@]2(C(C)C)CC[C@]1(C)O2`, the call was inactive.

`CCNc1nc(NC(C)C)nc(SC)n1`: the compound was classed as inactive.

Read-out in the next test: alkyl and aryl transferase (GSTA2), GSTA2 (gene 2939)
The test can be described thus: CLD_GSTA2_48hr: CellzDirect (CLD) Gene Expression Assay for alkyl and aryl transferase (GSTA2) at 48 hours (AID 2283708).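 Also: active means mRNA induction above DMSO vehicle baseline.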 Summed up: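 GSTA2 mRNA quantified by qNPA chemiluminescence in human primary hepatocyte lysates after 48 h of daily fresh chemical dosing. Increases fitted against 0.2% DMSO vehicle baseline; cytotoxicity from morphology annotated yes/no.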
As to `CCC(C)(CC)c1cc(NC(=O)c2c(OC)cccc2OC)on1`, the compound was classed as inactive.

Regarding `CCSC(=O)N(CC)C1CCCCC1`, the AC50 is 7.96 µM (active).

`Cc1ccccc1CO[C@@H]1C[C@@]2(C(C)C)CC[C@]1(C)O2`: the result was inactive.

Consider `CCNc1nc(NC(C)C)nc(SC)n1`, for which the AC50 is 8.73 µM (active).

Read-out in another test: glucuronosyltransferase (UGT1A1), UGT1A1 (gene 54658)
Description: CLD_UGT1A1_48hr: CellzDirect (CLD) Gene Expression Assay for glucuronosyltransferase (UGT1A1) at 48 hours (AID 2283709).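 Also: actives increase expression relative to DMSO so potency refers to induction.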 The method, then:
(§1) CLD_48hr is a cell-based, multiplexed-readout assay that uses hepatocyte, a human liver primary cell, with measurements taken at 48 hours after chemical dosing in a 96-well plate.CLD_UGT1A1_48hr is one of 16 assay component(s) measured or calculated from the CLD_48hr assay. It is designed to make measurements of mRNA induction, a form of inducible reporter, as detected with chemiluminescence signals by Quantitative Nuclease Protection Assay (qNPA) technology.Data from the assay component CLD_UGT1A1_48hr was analyzed at the endpoint, CLD_UGT1A1_48hr, in the positive analysis fitting direction relative to DMSO as the negative control and baseline of activity. Using a type of inducible reporter, gain-of-signal activity can be used to understand changes in the reporter gene as they relate to the gene UGT1A1. Furthermore, this assay endpoint can be referred to as a primary readout. To generalize the intended target to other relatable targets, this assay endpoint is annotated to the transferase intended target family, where subfamily is glucuronosyltransferase.
(§2) Human hepatocyte cultures were treated daily for two consecutive days with fresh dosing solutions containing appropriate concentrations of the 320 ToxCast chemicals (chemical identities were blinded to CellzDirect and other ToxCast collaborators), vehicle control (0.2% DMSO), and positive control inducers as summarized in Table 1. Due to the large number of treatment groups and chemicals examined, the ToxCast chemicals were divided into two groups (spanning two independent cultures of hepatocytes from separate donor preparations (Hu778: ToxCast plates 1 and 2; Hu776: ToxCast plates 3 and 4). Each preparation of human hepatocyte cultures was treated with respective vehicle control, medium only control, set of six positive controls/reference chemicals for the five hepatic receptor pathways, and a subset of eight of the ToxCast chemicals (indoxacarb, pyrithiobac-sodium, norflurazon, cyhalofop-butyl, methomyl, thiram, acetochlor, and propiconazole). These replicate data, coupled with internal replicates designed within the blinded ToxCast chemical library, provided additional data to evaluate interindividual differences between hepatocyte preparations and their potential impact on chemical profiles.Cell morphology and integrity were evaluated using phase-contrast microscopy as an indicator of hepatocyte cell health (Tyson & Green, 1987). Cultures for each treatment group (i.e., media, vehicle [0.2% DMSO], positive control inducers [multiple concentrations], and the ToxCast chemicals [multiple concentrations]) were observed and cell morphology was assessed relative to vehicle control cultures at each harvest time point (0, 6, 24, or 48 h). […] Images were evaluated at the conclusion of the study to assess changes in cell integrity and account for the effects of chemical exposure on uncharacteristic changes in concentration-dependent gene expression profiles. The results from these determinations of apparent cytotoxicity were annotated (yes/no) alongside the corresponding qNPA data for reference.At the conclusion of each treatment period, hepatocyte cultures (96-well) were washed with 1 volume of HBSS, lysed by addition of 25 ul ArrayPlate lysis buffer (HTG, Tucson, AZ), and 70 ul/well of Denaturation Oil, denatured by incubation at 95C for 10 min, and frozen at approximately -70C until analysis by nuclease protection assay (qNPA) (Roberts et al., 2007). […]
Take `CN(C)c1nc(=O)n(C2CCCCC2)c(=O)n1C`: the result was inactive.

With `CCC(C)(CC)c1cc(NC(=O)c2c(OC)cccc2OC)on1`, the concentration at half-maximal activity (AC50) was 0.498 µM (active).

Regarding `CCSC(=O)N(CC)C1CCCCC1`, the outcome was inactive.

On to `Cc1ccccc1CO[C@@H]1C[C@@]2(C(C)C)CC[C@]1(C)O2`, for which the AC50 is 7.69 µM (active).

For `CCNc1nc(NC(C)C)nc(SC)n1`, the compound was classed as inactive.

Read-out in another test: sulfotransferase (SULT2A), SULT2A1 (gene 6822)
The test can be described thus: CLD_SULT2A_48hr: CellzDirect (CLD) Gene Expression Assay for sulfotransferase (SULT2A) at 48 hours (AID 2283710).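 Also: hits raise SULT2A1 transcript above the 0.2% DMSO vehicle baseline.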 The method, then:
as §1, with “plate.CLD_SULT2A_48hr” for “plate.CLD_UGT1A1_48hr”, “CLD_SULT2A_48hr” for “CLD_UGT1A1_48hr”, “CLD_SULT2A_48hr,” for “CLD_UGT1A1_48hr,”, “SULT2A1.” for “UGT1A1.”, “sulfotransferase.” for “glucuronosyltransferase.”
as §2
Take `CN(C)c1nc(=O)n(C2CCCCC2)c(=O)n1C`: the result was inactive.

Consider `CCC(C)(CC)c1cc(NC(=O)c2c(OC)cccc2OC)on1`, for which the AC50 is 3.78 µM (active).

As to `CCSC(=O)N(CC)C1CCCCC1`, the result was inactive.

For `Cc1ccccc1CO[C@@H]1C[C@@]2(C(C)C)CC[C@]1(C)O2`, the outcome was inactive.

Consider `CCNc1nc(NC(C)C)nc(SC)n1`, for which the call was inactive.

System in another test: not listed separately
Description: STM_H9_OrnithineISnorm_perc: Stemina devTOX quickPredict H9 human embryonic stem cell (hESC)-based Assay for Ornithine (ORN) Metabolite Biomarker, Normalized (AID 2283712; active = hit-call score of the fitted dose curve at least 0.9, where 1 is the maximum; inactive = score below 0.9;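 also: ornithine released into spent medium during last day measured by mass spectrometry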). Summed up:
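Ornithine in spent medium from the last 24 h of a 72 h exposure, deproteinised and quantified by UPLC-HRMS against an isotope-labelled internal standard, expressed relative to 0.1% DMSO. Pluripotent H9 cells; compound refreshed every 24 h.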
For the compound `Oc1ccc(C(c2ccc(O)cc2)(C(F)(F)F)C(F)(F)F)cc1`, the result was inactive.

`ClC1=C(Cl)[C@]2(Cl)[C@@H]3[C@H]4C[C@H]([C@@H]5O[C@H]45)[C@@H]3[C@@]1(Cl)C2(Cl)Cl`: the half-maximal activity concentration (AC50) was 60.9 µM (active).

With `COS(=O)(=O)OC`, the outcome was inactive.

With `CCC(C)c1cc([N+](=O)[O-])cc([N+](=O)[O-])c1O` (stereo unspecified), the outcome was inactive.

`CO/C=C(/C(=O)OC)c1ccccc1COc1cccc(C(F)(F)F)n1`: the AC50 was 0.0992 µM (active).

For `ClC1=C(Cl)[C@]2(Cl)[C@@H]3[C@@H]4C[C@@H]([C@H]5O[C@@H]45)[C@@H]3[C@@]1(Cl)C2(Cl)Cl`, the result was inactive.

Take `O=NN(c1ccccc1)c1ccccc1`: the result was inactive.

As to `CCCCCCCCCC[N+](C)(C)CCCCCCCCCC`, the AC50 was 1.82 µM (active).

Turning to `CCCCCCOC(=O)c1ccccc1C(=O)OCCCCCC`, the result was inactive.

For the compound `CCSC(=O)N(CC)C1CCCCC1`, the outcome was inactive.

Regarding `Clc1ccc(C(c2ccccc2Cl)C(Cl)(Cl)Cl)cc1` (stereo unspecified), the concentration at half-maximal activity (AC50) is 79.3 µM (active).

For the compound `CCOCCOC(C)=O`, the outcome was inactive.

Regarding `Cc1cc(O)ccc1Cl`, the outcome was inactive.

`C1CC2OC2CC1C1CO1` (stereo unspecified): the concentration at half-maximal activity (AC50) was 79.3 µM (active).

For `C=CC(=O)NCNC(=O)C=C`, the AC50 was 65.6 µM (active).

For `Clc1ccc(C(Cl)(Cl)Cl)cc1`, the half-maximal activity concentration (AC50) is 94.7 µM (active).

Consider `C=CC(N)=O`, for which the outcome was inactive.

As for `CCC(=O)O[C@H]1CC[C@H]2[C@@H]3CCC4=CC(=O)CC[C@]4(C)[C@H]3CC[C@]12C`, the AC50 is 29.5 µM (active).

As for `CCCCCCCCOC(=O)c1ccccc1C(=O)OCCCCCCCC`, the result was inactive.

Take `CC1=C2C[C@H]3[C@@H](CC=C4C[C@@H](O)CC[C@@]43C)[C@@H]2CC[C@]12O[C@@H]1C[C@H](C)CN[C@H]1[C@H]2C`: the result was inactive.

Take `Nn1cnnc1`: the AC50 was 0.037 µM (active).

Take `CCNc1nc(NC(C)C)nc(SC)n1`: the outcome was inactive.
